Measurements from PubChem BioAssay (Tox21).
Several values for one entry are separate records, joined by “and”; a condition that tells them apart may be missing. Equal entries are not always repeated. Results filed as inconclusive are left out. Entries that show only a call come without a potency. More than one record can exist for a structure, and the calls need not agree. Activity calls are given as the source filed them. The call rests on the fitted dose curve; in most records, active means well fitted curve in the direction sought with a large enough effect in the repeat runs; inconclusive means weak or mixed curves; inactive means no such curve, though single readings can be large; an effect the other way counts as inactive or inconclusive. Non-standard residues stand in square brackets, D forms with d. Residues, ends and D or L forms follow the SMILES beside them. Orn = NCCC[C@H](N)C(=O)O

Columns and labels:
[1] = target: Nuclear receptor subfamily 1 group I member 2 (Rattus norvegicus) (UniProt Q9R1A7); assay: Rat pregnane X receptor (rPXR) activation by small molecules, qHTS assay (AID 1346983); conditions: rPXR luciferase reporter cells, One-Glo luminescence, 24 h; max activation: stronger effect = higher value; further: nearly all actives have a fitted effect of over 20% in size
Outline: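 Luminescent readout (One-Glo luciferase, 30 min room temperature) followed 24 hr compound treatment at 37 C of rPXR cells plated 2,000 per well and preincubated 5hr; qHTS format with compounds delivered in DMSO.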

[2] = target: Nuclear receptor subfamily 1 group I member 2 (Homo sapiens) (UniProt O75469); assay: CYP3A4 induction through human pregnane X receptor (PXR) by small molecules, qHTS assay (AID 1346984); further: nearly all actives have a fitted effect of over 40% in size
Outline: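 Human PXR activation is tracked via CYP3A4 promoter-luciferase in DPX-2 (HepG2) cells. Compounds treat cells for 24hr at 37C, and luminescence is read after One-Glo.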

[3] = target: Nuclear receptor subfamily 1 group I member 2 (Homo sapiens) (UniProt O75469); assay: Human pregnane X receptor (PXR) activation by small molecules, qHTS assay (AID 1346985); further: nearly all actives have a fitted effect of over 40% in size
Outline: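 DPX-2 cells (HepG2 co-transfected with a PXR response element and a CYP3A4-promoter luciferase construct) were seeded at 2,000 per well, rested 5 hr at 37C, then exposed to DMSO-dissolved compounds for 24 hr. Activation was read as luciferase luminescence.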
Potency means the concentration at half of the fitted maximal effect.

Nuclear receptor subfamily 1 group I member 2 (Rattus norvegicus), sequence (Q9R1A7 whole entry, looked up): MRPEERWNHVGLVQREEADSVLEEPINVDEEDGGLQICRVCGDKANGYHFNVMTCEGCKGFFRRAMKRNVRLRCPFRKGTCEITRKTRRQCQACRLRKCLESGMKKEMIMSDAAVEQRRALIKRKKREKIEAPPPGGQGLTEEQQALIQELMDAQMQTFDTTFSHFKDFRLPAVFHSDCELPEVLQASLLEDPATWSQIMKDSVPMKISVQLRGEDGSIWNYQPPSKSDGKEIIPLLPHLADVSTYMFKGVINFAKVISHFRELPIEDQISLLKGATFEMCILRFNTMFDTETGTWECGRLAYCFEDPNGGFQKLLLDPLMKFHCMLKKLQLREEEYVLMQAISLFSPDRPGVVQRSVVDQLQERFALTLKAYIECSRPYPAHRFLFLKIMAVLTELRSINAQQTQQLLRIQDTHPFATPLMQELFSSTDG

Structure (SMILES) | max activation [1] | Potency [2] | Potency [3] | Potency [1]
NC(=O)CC[C@@H]1NC(=O)[C@H](Cc2ccccc2)NC(=O)[C@H](Cc2ccc(O)cc2)NC(=O)[C@@H](N)CSSC[C@@H](C(=O)N2CCC[C@H]2C(=O)N[C@@H](CCCN=C(N)N)C(=O)NCC(N)=O)NC(=O)[C@H](CC(N)=O)NC1=O | -0.0397% (inactive) | inactive | inactive | –
CC/C(=C(/CC)c1ccc(OP(=O)(O)O)cc1)c1ccc(OP(=O)(O)O)cc1 | -1.74% (inactive) | inactive | inactive | –
CC(C)CCC[C@@H](C)[C@H]1CC[C@H]2[C@@H]3CC=C4C[C@@H](O)CC[C@]4(C)[C@H]3CC[C@]12C | -2.66% (inactive) | inactive | inactive | –
COc1cc2c(cc1O)CCN[C@]21CS[C@@H]2c3c(OC(C)=O)c(C)c4c(c3[C@H](COC1=O)N1[C@@H]2[C@H]2c3c(cc(C)c(OC)c3O)C[C@@H]([C@@H]1O)N2C)OCO4 | -17.5% (inactive) | inactive | inactive | –
NS(=O)(=O)c1cc(Cl)c(Cl)c(S(N)(=O)=O)c1 | -2.98% (inactive) | inactive | inactive | –
CC(C)C[C@@H](NC(=O)[C@@H](O)[C@H](N)Cc1ccccc1)C(=O)O | -7.87% (inactive) | inactive | inactive | –
C=CCN1C(=O)C(CC(C)C)NC1=S (stereo unspecified) | 12.3% (inactive) | inactive | inactive | –
CC[C@H]1OC(=O)[C@H](C)C(=O)[C@H](C)[C@@H](O[C@@H]2O[C@H](C)C[C@H](N(C)C)[C@H]2O)[C@](C)(OC)C[C@@H](C)C(=O)[C@H](C)[C@H]2N(CCCCn3cnc(-c4cccnc4)c3)C(=O)O[C@]12C | 2.76% (inactive) | inactive and 501 nM (active) | inactive and 794 nM (active) | –
CO/N=C(\C(=O)N[C@@H]1C(=O)N2C(C(=O)O)=C(CSc3nc(C)c(CC(=O)O)s3)CS[C@H]12)c1csc(N)n1 | -4.17% (inactive) | inactive | inactive | –
CC1=C(/C=C/C(C)=C/C=C/C(C)=C/C=C/C=C(C)/C=C/C=C(C)/C=C/C2=C(C)CCCC2(C)C)C(C)(C)CCC1 | -2.1% (inactive) | inactive | inactive | –
NC[C@H]1O[C@H](O[C@H]2[C@H](O)[C@@H](O[C@H]3O[C@H](CO)[C@@H](O)[C@H](N)[C@H]3O)[C@H](N)C[C@@H]2N)[C@H](N)C[C@@H]1O | 7.07% (inactive) | inactive | inactive | –
NC(=O)[C@@H]1CCCN1C(=O)[C@H](Cc1cnc[nH]1)NC(=O)[C@@H]1CCC(=O)N1 | -0.96% (inactive) | inactive | inactive | –
CN(C)CCc1c[nH]c2ccc(Cn3cncn3)cc12 | -1.87% (inactive) | inactive | inactive | –
Cc1cc(CC(C)CC(C)(C)C)n(O)c(=O)c1 (stereo unspecified) (tested in a mixture with another compound) | -3.3% (inactive) | inactive | 25.1 µM (active) | –
CNC(=O)C[C@@H](N)C(=O)N[C@@H](C(=O)N[C@@H]1C(=O)N2[C@@H]1SC(C)(C)[C@@H]2C(=O)O)c1ccc(O)cc1 | -2.18% (inactive) | inactive | inactive | –
CCN(CC)C(=O)c1cccnc1 | -3.83% (inactive) | inactive | inactive | –
Cc1cnc(C(=O)O)c[n+]1[O-] | -2.61% (inactive) and 6.98% (inactive) and -0.594% (inactive) | inactive | inactive | –
O=C(O)[C@@H]1C[C@H](CP(=O)(O)O)CCN1 | -5.85% (inactive) | inactive | inactive | –
CCOc1cc(CC(=O)N[C@@H](CC(C)C)c2ccccc2N2CCCCC2)ccc1C(=O)O | -4.89% (inactive) | inactive | inactive | –

Structure (SMILES) | max activation [1] | Potency [2] | Potency [3] | Potency [1]
O=P(O)(O)C(O)(Cn1ccnc1)P(=O)(O)O | -1.82% (inactive) | inactive | inactive | –
CC(C)(COP(=O)(O)OP(=O)(O)OC[C@H]1O[C@@H](n2cnc3c(N)ncnc32)[C@H](O)[C@@H]1OP(=O)(O)O)C(O)C(=O)NCCC(=O)NCCS (stereo partly specified) | 0.513% (inactive) | inactive | inactive | –
CC(C)C[C@@H]1NC(=O)[C@H](CCCN)NC(=O)[C@H](C(C)C)NC(=O)[C@@H]2CCCN2C(=O)[C@@H](Cc2ccccc2)NC(=O)[C@H](CC(C)C)NC(=O)[C@H](CCCN)NC(=O)[C@H](C(C)C)NC(=O)[C@@H]2CCCN2C(=O)[C@@H](Cc2ccccc2)NC1=O (cyclo(V[Orn]L[dF]PV[Orn]L[dF]P)) | -16.3% (inactive) | inactive | inactive | –
CN[C@H](CC(C)C)C(=O)N[C@H]1C(=O)N[C@@H](CC(N)=O)C(=O)N[C@H]2C(=O)N[C@H]3C(=O)N[C@H](C(=O)N[C@@H](C(=O)O)c4cc(O)cc(O)c4-c4cc3ccc4O)[C@H](O)c3ccc(c(Cl)c3)Oc3cc2cc(c3O[C@@H]2O[C@H](CO)[C@@H](O)[C@H](O)[C@H]2O[C@H]2C[C@](C)(N)C(O)[C@H](C)O2)Oc2ccc(cc2Cl)[C@H]1O (stereo partly specified) | -3.51% (inactive) | inactive | inactive | –
CSCCC(N)C(=O)O (stereo unspecified) | -0.631% (inactive) | inactive | inactive | –
CC(C)=CCC/C(C)=C/CC/C(C)=C/CC/C(C)=C/CC1=C(C)C(=O)c2ccccc2C1=O | -1.32% (inactive) | inactive | inactive | –
CCOc1ccc(NC(=S)Nc2ccc(OCC)cc2)cc1 | -1.61% (inactive) | inactive | inactive | –
N[C@H](CO)C(=O)O | -0.898% (inactive) | inactive | inactive | –
Cc1c(O)c(=O)ccn1C | -3.64% (inactive) | inactive | inactive | –
Cc1ncc(C[n+]2csc(CCOP(=O)(O)O)c2C)c(N)n1 | -1.3% (inactive) | inactive | inactive | –
c1ccc(-n2cnnn2)cc1 | -5.33% (inactive) | inactive | inactive | –
CC[C@@H](C)[C@H](N)C(=O)O | -3.95% (inactive) | inactive | inactive | –
O=C(O)c1ccc(NC2OC[C@@H](O)[C@H](O)[C@H]2O)cc1 (stereo partly specified) | 10.7% (inactive) | inactive | inactive | –
C=C(Nc1ccc(OCC)cc1)Nc1ccc(OCC)cc1 | -1.1% (inactive) and 0.608% (inactive) | – | inactive | –
CC(C)OC(=O)Nc1ccc2nc(-c3cscn3)[nH]c2c1 | – | – | 5.01 µM (active) | 8.91 µM (active)
CC1CCCCN1CCCOC(=O)c1ccccc1 (stereo unspecified) | -7.12% (inactive) | inactive | inactive | –
CC(CNC(=O)c1cccnc1)NC(=O)c1cccnc1 (stereo unspecified) | -2.47% (inactive) | – | inactive | –
O=C1c2ccccc2C(=O)C1c1ccc(F)cc1 | – | – | 12.6 µM (active) | 28.2 µM (active)
OCl | 0.862% (inactive) | inactive | inactive | –

Structure (SMILES) | max activation [1] | Potency [2] | Potency [3] | Potency [1]
CCN(CC)C(=O)[C@]1(c2ccccc2)C[C@@H]1CN | -2.63% (inactive) | – | inactive | –
CC(C)NCC1CCc2cc(CO)c([N+](=O)[O-])cc2N1 (stereo unspecified) | -0.344% (inactive) | – | inactive | –
C/C(=C\C(=O)OCCCCCCCCC(=O)O)C[C@@H]1OC[C@H](C[C@@H]2O[C@H]2[C@@H](C)[C@H](C)O)[C@@H](O)[C@H]1O | -5.5% (inactive) | inactive | inactive | –
Nc1cc(Cl)c(NC2=NCCN2)c(Cl)c1 | -1.9% (inactive) | – | inactive | –
CCc1cn([C@H]2C[C@H](O)[C@@H](CO)O2)c(=O)[nH]c1=O | 1.52% (inactive) | – | inactive | –
Nc1nc(/C(=C/CC(=O)O)C(=O)N[C@@H]2C(=O)N3C(C(=O)O)=CCS[C@H]23)cs1 | -1.46% (inactive) | – | inactive | –
CCC(NC(C)C)C(O)c1ccc(O)c(O)c1 (stereo unspecified) | -0.219% (inactive) | – | inactive | –
CN=C(N)NCCC[C@H](N)C(=O)O | -7.28% (inactive) | inactive | inactive | –
NC(=O)[C@H]1O[C@@H](O)[C@H](O)[C@@H](O)[C@@H]1O | -0.18% (inactive) | – | inactive | –
CC(=O)Oc1cc(C(F)(F)F)ccc1C(=O)O | 2.94% (inactive) | – | inactive | –
O=C1[O][Bi][O]c2ccccc21 | -4.48% (inactive) | inactive | inactive | –
O=C(O)[C@H]1CN(C/C=C/P(=O)(O)O)CCN1 | -2.14% (inactive) | – | inactive | –
c1ccc2c(c1)OCC(CN1CCCCC1)O2 (stereo unspecified) | -3.94% (inactive) | – | inactive | –
NC(=O)c1cc[n+](CC2=C(C(=O)O)N3C(=O)[C@@H](NC(=O)C(c4ccccc4)S(=O)(=O)[O-])[C@H]3SC2)cc1 (stereo partly specified) | -2.77% (inactive) | – | inactive | –
C(=C\c1ccncc1)/c1ccccc1 | – | inactive | inactive | –
C/C=C/C1=C(C(=O)O)N2C(=O)[C@@H](NC(=O)[C@H](N)c3ccc(O)cc3)[C@H]2SC1 | -4.1% (inactive) | inactive | inactive | –
CCN(CC)CC#CCOC(=O)C(O)(c1ccccc1)C1CCCCC1 (stereo unspecified) | 13% (inactive) | 8.91 µM (active) | 17.8 µM (active) | –
CO[C@H]1C[C@@H]2CC[C@@H](C)[C@@](O)(O2)C(=O)C(=O)N2CCCC[C@H]2C(=O)O[C@H]([C@H](C)C[C@@H]2CC[C@@H](O)[C@H](OC)C2)CC(=O)[C@H](C)C=C(C)[C@@H](O)[C@@H](OC)C(=O)[C@H](C)C[C@H](C)/C=C/C=CC=C1C | -10.6% (inactive) and -9.93% (inactive) | – | inactive | –
